About 7,600 (2.4%) of roughly 320,000 compounds were called active. Where a call stands in place of a potency, no number is given. Roughly 3% stayed inconclusive and do not appear here. Calls come from the whole dose curve; as a rule, active = well fitted activation curve with a large enough effect; inconclusive = small, poorly fitted or top-dose-only effect; inactive = no such curve, though single readings can be large or run the other way. Only a selection was taken, and actives are over-represented in it overall.
Experiment: qHTS Assay for NPC1 Promoter Activators; note: nearly all actives have a fitted effect of over 60% in size;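 for activation: reporter is driven by a mutant NPC1 promoter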
Conditions: Huh7 NPC1 promoter luciferase reporter, 24 h; series mostly up to 9.22 µM
Method in brief: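 Stable NPC1-promoter luciferase Huh7 line; cpd (DMSO) 24 h, 37 °C, 5% CO2; Amplite luciferase reagent 10 min RT; luminescence readout. qHTS format.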
Potency is the fitted concentration of half-maximal effect.

Row | SMILES | Potency
1 | O=C(Nc1nc(-c2ccc(-c3ccccc3)cc2)cs1)c1cnccn1 | inactive
2 | CCN(CC(=O)Nc1ccc(NC(C)=O)cc1)C(=O)CSC(=S)N1CCCC1 | inactive
3 | O=C(Nc1ccncc1)c1c(F)cccc1F | inactive
4 | CCCn1nc(C(=O)OCc2nc(N)nc(Nc3ccccc3C)n2)c2ccccc2c1=O | inactive
5 | CSc1ccc(C#N)cc1NC(=O)c1cccc(Cl)c1 | inactive
6 | Cc1ccc(S(=O)(=O)N(CC(=O)Nc2cccc([N+](=O)[O-])c2)Cc2ccc(Cl)cc2)cc1 | inactive
7 | Cc1ccccc1OCC(=O)Nc1ccc2c(c1)ncn2C | 6310 nM (active)
8 | NS(=O)(=O)c1ccc(CCNC(=O)COC(=O)COc2cccc(C(F)(F)F)c2)cc1 | inactive
9 | COc1ccc(C(=O)/C=C/c2ccc(OC3CSC3)cc2)cc1 | inactive
10 | O=C(NC(Nc1nc2ccc([N+](=O)[O-])cc2s1)(C(F)(F)F)C(F)(F)F)c1ccccc1 | inactive
11 | Cc1ccc(OCc2nc3ccccc3n2C)cc1 | 3550 nM (active)
12 | CCCCCCCCCCOC(=O)C[N+](C)(C)CC1CCCCC1O (centres undefined) | inactive
13 | Cc1noc(C)c1/C=N/Nc1ccc2ccccc2n1 | 2820 nM (active)
14 | O=C(CSc1nnc(Nc2ccccc2)s1)Nc1cccnc1Cl | inactive
15 | O=C1N/C(=N\N=C\c2ccco2)SC1Cc1ccc(F)cc1 (centres undefined) | inactive
16 | COc1ccc(C(=O)NCc2nnc(SCCOc3ccccc3)n2C)cc1 | inactive
17 | Clc1ccc2nc(CSc3ccccc3)cn2c1 | 501 nM (active)
18 | COc1ccc(C(=O)Nc2nc(-c3ccc(S(=O)(=O)N4CCOCC4)cc3)cs2)cc1 | inactive
19 | CCN(CC(=O)Nc1cc(Cl)ccc1C)C(=O)CSCc1ccccc1 | inactive
20 | COC(=O)c1c(NC(C)=O)sc(C(=O)Nc2ccccc2OC)c1C | inactive
21 | CC1CCN(C(=O)COC(=O)c2cc(=O)[nH]c3ccccc23)CC1 | 3550 nM (active)
22 | CC(=O)c1sc(NC(=O)CCN2C(=O)C3CC=CCC3C2=O)nc1-c1ccccc1 (centres undefined) | inactive
23 | COc1cccc(-n2c(SCC(=O)NC3CCS(=O)(=O)C3)nc3ccccc3c2=O)c1 (centres undefined) | inactive

Row | SMILES | Potency
24 | CCOc1ccc(/C=N/Nc2nncc(-c3ccccc3)n2)cc1OC | inactive
25 | CCOc1ncccc1C(=O)OCC(=O)Nc1cccc(S(=O)(=O)N2CCCCCC2)c1 | inactive
26 | CC1Cc2ccccc2N1S(=O)(=O)c1cccc(C(=O)NCC(c2ccco2)N2CCCC2)c1 (centres undefined) | inactive
27 | CCC(C(=O)N1CCN(S(=O)(=O)c2sc(C(=O)O)c(C)c2C(=O)O)CC1)c1ccccc1 (centres undefined) | inactive
28 | COc1ccccc1OCCNC(=O)C(CCSC)NC(=O)COc1ccccc1 (centres undefined) | inactive
29 | CCN1/C(=C/c2ccc3ccc(C)cc3[n+]2CC)Sc2ccccc21 | inactive
30 | CCCC(NCC(=O)Nc1ccccc1C(=O)NC1CC1)c1ccccc1 (centres undefined) | inactive
31 | Cc1ccc(N=C2NC(=O)c3cccc([N+](=O)[O-])c32)cc1 | inactive
32 | CCOC(=O)[C@@H]1[C@H]2COc3ccc(Br)cc3[C@H]2N2C(=O)N(c3ccc(Cl)cc3)C(=O)[C@@]12C | inactive
33 | Cn1c2cc(B(O)O)sc2c2cnn(Cc3ccccc3F)c(=O)c21 | inactive
34 | Cc1ccc(Cc2nc(-c3cccc(C)c3)no2)cc1 | 2820 nM (active)
35 | CS(=O)(=O)c1ccc2nc(NC(=O)C3CCCCC3)sc2c1 | inactive
36 | CCc1ccc(NC(=O)Cn2nnc(C(=O)NCc3ccc4c(c3)OCO4)c2N)cc1 | inactive
37 | Cc1nn(Cc2ccccc2)c(C)c1C(=O)N1CCN(CC(=O)Nc2ccccc2Cl)CC1 | inactive
38 | CC(C)(C)NC(=O)Cn1nnc(-c2ccccc2Cl)n1 | 3980 nM (active)
39 | CC(NC(=O)c1cccc(S(=O)(=O)N2CCc3ccccc3C2)c1)c1ccco1 (centres undefined) | inactive
40 | Cc1ccc(C(=O)OCC(=O)Nc2ccc(Cl)cn2)cc1S(=O)(=O)N1CCOCC1 | inactive
41 | Cc1cc(C)nc(N/N=C/c2c(C)oc3ccccc23)n1 | inactive
42 | CCC(=O)c1ccc(OCC(=O)N(CC)CC2COc3ccccc3O2)cc1 (centres undefined) | inactive
43 | O=C(Nc1ccccc1)N1CCC(C(=O)N2CCN(Cc3ccccc3)CC2)CC1 | inactive
44 | Cc1cccc(NC(=O)/C=C/c2ccc3c(c2)OCO3)n1 | 1410 nM (active)
45 | O=C(Nc1cc2ccccc2oc1=O)C1CCCCC1 | 447 nM (active)
46 | O=S(=O)(NCc1ccccc1Br)c1ccccc1Br | inactive

Row | SMILES | Potency
47 | CCCCn1c(N)c(N(CC(C)C)C(=O)c2cnc(C)cn2)c(=O)[nH]c1=O | inactive
48 | CCCC(=O)Nc1nc2ccc(NC(=O)c3c(F)c(F)c(OC)c(F)c3F)cc2s1 | inactive
49 | O=C(COc1ccc2oc3c(c2c1)CCCC3)Nc1ccccn1 | 631 nM (active)
50 | CC(Oc1ccc(Br)cc1)C(=O)NC1CCCCCC1 (centres undefined) | inactive
51 | O=C(O)c1ccccc1C(=O)Nc1nc(-c2ccccc2)cs1 | inactive
52 | CC(C)C(=O)Nc1ccc2oc(=O)ccc2c1 | inactive
53 | Cc1sc2ncnc(SCC(=O)Nc3ccc(CN4CCCC4)cc3)c2c1C | inactive
54 | COc1ccc(CC(=O)c2ccc(O)cc2O)cc1OC | inactive
55 | O=C(/C=C/c1ccc(N2CCOCC2)cc1)c1ccccc1 | 2000 nM (active)
56 | CN(CC(=O)Nc1ccc(Cl)c(C(F)(F)F)c1)C(=O)CCC(=O)c1ccccc1 | inactive
57 | C[C@H](NC(=O)C1CC(=O)N(c2ccc3c(c2)OCCO3)C1)C(=O)N1CCC(C(=O)O)CC1 (some centres undefined) | inactive
58 | CS(=O)(=O)N1CCN(C(=O)Cc2ccccc2)CC1 | inactive
59 | Cc1cccc(NC(=O)COc2ccc(Br)cc2C)n1 | 2820 nM (active)
60 | CCCCCOC(=O)NCCOC(=O)Nc1ccc(C(=O)OCC)cc1 | inactive
61 | O=C(Nc1cccnc1)c1noc2c1CCCCC2 | 2510 nM (active)
62 | N#Cc1c(NC(=O)C2CC(Cl)=CCC2C(=O)O)sc2c1CCCCC2 (centres undefined) | inactive
63 | Cc1nnc(C)n1/N=C/c1ccc(C(C)C)cc1 | inactive
64 | CCOc1ccc(N/C=C/C(=O)c2cc(OC)c(OC)c(OC)c2)cc1 | inactive
65 | COC(=O)c1cccc(NC(=O)c2cccc(N3C(=O)CCC3=O)c2)c1 | inactive
66 | S=C(NNC(=S)NC1CC2CCC1C2)NC1CC2C=CC1C2 (centres undefined) | inactive
67 | Nn1c(SCC(=O)Nc2nccs2)nnc1-c1ccco1 | inactive
68 | Cc1nc2ccc(NC(=O)C(F)(F)F)cc2o1 | inactive
69 | O=C(CSC(=S)N1CCOCC1)c1ccccc1 | 501 nM (active)

Reference: PubChem BioAssay AID485313 (National Center for Advancing Translational Sciences (NCATS), 2010)
